Assay outcomes deposited in PubChem by several laboratories.
HIV RNase H inh-1 – HIV-1 RT RNase H inhibitors, primary screen, biochemical, fluorescence; inhibition, % at 10 µM; hit rate 1.9% among 65,000; Gag-Pol polyprotein (Human immunodeficiency virus type 1 group M subtype B (isolate …; RT-RNase H RNA/DNA duplex cleavage; in the data active = inhibition above about 50%
RmlCD inh mix – RmlC and RmlD coupled enzyme inhibitors, primary screen, biochemical, 384-well, compound mixtures, retest. AID 1532, 2009. RmlC/RmlD coupled enzyme inhibition, 384-well mixture HTS. inhibition, % at 5.5 µM. hit rate 0.39% among 110,000; in the data active = inhibition above about 30%, passing the limit was not always enough; inconclusive = no clear call, values can overlap the other calls
HIV RNase H inh-2 – HIV-1 RT RNase H inhibitors, retest, confirmation, biochemical; shares compounds with HIV RNase H inh-1; Recombinant RT RNase H, fluorescent RNA/DNA duplex cleavage; inhibition, % at 10 µM; hit rate 39% among 1,000; AID 651, 2007; in the data active = inhibition above about 48%; inconclusive = no clear call, values can overlap the other calls
Hits are given with their value; . = inactive; ? = inconclusive; / = no result shown. The entries come from a sample that favours hits as a whole.

SMILES | HIV RNase H inh-1 | RmlCD inh mix | HIV RNase H inh-2
CCn1c(=O)cc(SCC(=O)N2CCN(c3ccccc3OC)CC2)c2ccccc21 | 70.8 | . | .
Cc1ccc(S(=O)(=O)n2nc(-c3ccco3)nc2SCc2ccccc2)cc1 | . | / | /
Cc1ccc(NS(=O)(=O)c2ccccc2)c2c1CC(C)(C)O2 | / | . | /
N=C1C(c2nc3ccccc3c(=O)[nH]2)=C(O)CN1CCc1ccccc1 | 75 | . | .
CCOC(=O)c1c(NC(=O)c2cc(CC(C)C)on2)sc(C(C)=O)c1C | / | . | /
CC1Cc2ccccc2N1C(=O)c1cc2c(=O)n3ccccc3nc2n1C (configuration not stated) | . | . | /
N#Cc1nc(-c2cccs2)oc1N1CCOCC1 | . | . | /
O=c1[nH]c(=O)n(CCc2ccccc2)c(O)c1C=NCCCn1ccnc1 | . | . | /
CCOC(=O)COc1ccc(S(=O)(=O)N2CCN(c3ccccc3F)CC2)cc1 | . | . | /
Cc1ccccc1OCc1nc(-c2ccc(NC(=O)c3ccc4c(c3)OCO4)cc2)no1 | 75 | . | 87
CCCC12CN3CC(C)(CN(C1)C31CCCCC1)C2=O | . | . | /
COC(=O)C1=CNC=C(C(=O)OC)C1c1ccccc1Cl | . | . | /
CCOc1cccc(NC(=O)C(Cc2cccs2)c2nn[nH]n2)c1 (configuration not stated) | . | . | /
COCc1cc(C)nc2sc(C(=O)OC)c(N)c12 | . | . | /
Cc1sccc1C1C(C#N)=C(N)SC(N)=C1C#N | 60 | / | .
CCOC(=O)CC(=O)CSc1nc(-c2cccnc2)cc(C)c1C#N | . | . | /
COc1cccc(-n2nnnc2SCC(=O)c2ccc(NC(C)=O)cc2)c1 | . | . | /
O=C1NC(=S)S/C1=C1\Sc2ccccc2N1CCCS(=O)(=O)O | . | . | /
Cc1nc(N2CCN(C(c3ccccc3)c3ccccc3)CC2)[nH]c(=O)c1C | . | . | /
COCc1nc2ccccc2n1CCOc1ccccc1OC | 80 | . | .
CC1Cc2nc(SCC(=O)Nc3ccc4c(c3)OCO4)n(-c3ccc(F)cc3)c(=O)c2S1 (configuration not stated) | . | . | /
Cn1c(=O)n(C)c2cc(S(=O)(=O)O)ccc21 | . | . | /
COc1ccc(-c2noc(CCC(=O)Nc3cccc(C)c3)n2)cc1 | . | . | /
Cc1noc(C)c1COC(=O)c1ccccc1Oc1ccccc1 | . | . | /
C=CCn1c(SCC(=O)NC(=O)NCc2ccco2)nc2sc(C)c(C)c2c1=O | 92 | . | 63
SMILES | HIV RNase H inh-1 | RmlCD inh mix | HIV RNase H inh-2
COC(=O)C1=C(C)N=c2s/c(=C3\C(=O)Nc4ccccc43)c(=O)n2C1c1ccccc1 (configuration not stated) | 90 | / | 70
Cc1cc2nc(-c3ccc(SCC(=O)N4CCN(C(=O)c5ccco5)CC4)nc3)[nH]c2cc1C | 74 | . | .
COc1ccc(C2SCC(=O)Nc3c2c(C)nn3-c2ccccc2)cc1 (configuration not stated) | / | . | /
N#Cc1cc2c(nc1SCC(=O)Nc1sc3c(c1C#N)CCC3)CCCCCC2 | / | . | /
CCOc1cccc(C=Nc2cc(C)cc(C)c2O)c1O | 91.3 | . | 73.5
Cc1ccccc1OCc1nc(-c2ccc(NC(=O)c3ccco3)cc2)no1 | . | . | /
COCCCNC(=O)c1cn(CC(C)C)c(=O)c2c1c1ccccc1n2C | / | . | /
Oc1cccc(/C=N/c2c(-c3ccco3)nc3ccccn23)c1 | . | ? | /
O=C(Nc1ccc(N2CCOCC2)cc1)Nc1cnsn1 | 67 | . | .
CC(C)(c1ccccc1)c1ccc(OCCn2cnc3ccccc3c2=O)cc1 | / | . | /
O=C(Nc1ccc(N2CCOCC2)cc1)Nc1ccc(Cl)c(Cl)c1 | / | . | /
Cc1ccc(OCc2ccc(C(=O)N3CCOCC3)cc2)cc1C | . | . | /
O=C(O)CCc1ccc(-c2cccs2)o1 | 89 | . | .
Cn1ccnc1P(=S)(c1nccn1C)N1CCOCC1 | 87.1 | . | 62.3
CCc1c(C)sc(NC(=O)c2cc(CC(C)C)on2)c1C#N | / | . | /
COCCn1nnnc1C(c1ccc(O)c(OC)c1)N1CCc2ccccc2C1 (configuration not stated) | 61 | . | .
Cc1cc(C)cc(CSCC(=O)N/N=C/c2ccc(OCC(=O)NCc3ccco3)cc2)c1 | / | . | /
Cc1cc(C)nc(/N=c2/ssnc2Cl)c1 | 83.8 | . | .
CCOC(=O)c1oc2c(CN3CCN(C)CC3)c(O)ccc2c(=O)c1-c1ccccc1OC | . | . | /
CCCCc1nnc(NC(=O)C2CCCO2)s1 (configuration not stated) | . | . | /
CC1Oc2ccccc2N(Cc2ccccc2Cl)C1=O (configuration not stated) | . | . | /
Cc1nc(N2CCN(c3ccccc3)CC2)[nH]c(=O)c1Cc1cccc2ccccc12 | 62.7 | / | .
Cn1c(CN2CCCC2)nc2cc(NC(=O)Nc3ccccc3)ccc21 | . | . | /
CCOC(=O)N1CCN(C(=O)COc2ccc(S(=O)(=O)NCC(C)C)cc2C)CC1 | / | . | /
N#Cc1c(NC(=O)CN2CCN(S(=O)(=O)c3ccc4c(c3)OCCO4)CC2)sc2c1CCC2 | 70 | . | 78
SMILES | HIV RNase H inh-1 | RmlCD inh mix | HIV RNase H inh-2
CCN1CCN(P2(=O)C=C(c3ccccc3)OC(c3ccccc3)=C2)CC1 | . | . | /
COc1ccc(N2CCN(c3nc(Nc4ccc(F)cc4)nc(OC)n3)CC2)cc1 | / | . | /
CC(C)Cn1c(N)c(C(=O)COC(=O)c2cc(-c3ccccc3)nc3ccccc23)c(=O)n(C)c1=O | / | . | /
CCCCOc1ccc(S(=O)(=O)Nc2cccnc2)cc1 | . | . | /
CCCN(CCC)C(=O)Cn1ccc(=N)c2ccccc21 | . | . | /
O=C(NCc1ccc2c(c1)OCO2)c1c(O)c2cccc3c2n(c1=O)CCC3 | 72.4 | . | .
O=C(O)c1cc(-c2ccccc2)nc2ccccc12 | . | . | /
CCCc1cc(-n2ccnc2C)n2c(nc3ccccc32)c1C#N | . | / | /
NC(=O)c1cc(-c2ccccc2)sc1NC(=O)Cc1ccc(S(=O)(=O)N2CCOCC2)s1 | 57.9 | . | 66.7
N#Cc1c(Cl)c(Cl)c2nnc(-c3ccc(Br)cc3)n2c1Cl | / | . | /
Cn1c(=O)[nH]c(=O)c2c1nc1n2CCCN1CCc1ccccc1 | . | . | /
N#Cc1cc2c(nc1SCC(=O)Nc1nccs1)CCCCC2 | . | . | /
CCC(CC)c1nc(NCCC(=O)O)c2ccccc2n1 | 76 | . | .
Cc1ccc(O)c(C(=O)c2cnc3c(c2)CN(CCC(C)C)C(=O)N3)c1 | 63 | . | ?
O=S(=O)(c1ccc2nc(-c3ccco3)c(-c3ccco3)nc2c1)N1CCOCC1 | 76.4 | . | .
c1ccc(-c2ccc(-c3ccccn3)nn2)nc1 | 83 | / | 77
O=C(Nc1cccnc1)c1ccccc1O | / | . | /
CSc1nc(C)c2c(n1)N(c1ccc(C(F)(F)F)cc1)CC2 | / | . | /
N=C1C(c2nc3ccccc3c(=O)[nH]2)=C(O)CN1CCO | . | . | /
Cc1ccc(N2C(N)=C(C#N)C(c3cccnc3)C3=C2CCCC3=O)cc1 (configuration not stated) | . | / | /
CCn1nnc(NC(=O)c2cccc(-c3cc4ccccc4oc3=O)c2)n1 | . | . | /
CN(Cc1ccccc1)C1CC(=O)N(c2ccc(C(=O)O)cc2)C1=O (configuration not stated) | 77 | . | .
